Results filed as inconclusive are left out. Activity calls are given as the source filed them. The call rests on the fitted dose curve.
On the % scale 0 is the no-effect control and ±100 the full control effect.

The assay concerns thyroid hormone receptor (rat, GH3 cells). As to the kind of experiment: qHTS assay to identify small molecule agonists of the thyroid receptor (TR) signaling pathway (AID 743066). Particulars: GH3.TRE-Luc cells, TR agonist luciferase, 24 h; series mostly up to 83.9 µM; activation: at the top concentration. Background: Quantitative high-throughput screening tests each substance at several concentrations.
`CCCCCCCCCCOc1cc2c(=O)c(C(=O)OCC)c[nH]c2cc1OCC`: the “activation” value was -0.0963% (inactive).

On to `CCOC(=O)C1=NOC(c2ccccc2)(c2ccccc2)C1`, for which the “activation” value was -2.85% (inactive).

With `CCCOC(=O)CC`, the “activation” value was 4.04% (inactive).

For the molecule `O=C(c1ccccc1O)c1ccccc1O`, the “activation” value is -6.31% (inactive).

On to `NC(=O)N[C@@H](CCC(=O)O)C(=O)O`, for which the “activation” value was 1.05% (inactive).

Turning to `CCCCN(CCC(=O)OCC)C(C)=O`, the “activation” value was 0.288% (inactive).

Turning to `CC1OC1C1CCC2(C)OC2C1` (centres undefined), the “activation” value is 0.541% (inactive).

Regarding `CC1=CC(=O)[C@H]2C[C@@H]1C2(C)C`, the “activation” value was -0.363% (inactive).

Take `CC(C)C(=O)OC(=O)C(C)C`: the “activation” value was 0.364% (inactive).

Turning to `CCN1C=CN(C)C1C` (centres undefined), the “activation” value is -1.94% [at 95.2 µM] (inactive).

Consider `O=C1NC(=O)C2CC=CCC12` (centres undefined), for which the “activation” value is 1.81% (inactive).

With `CC(=O)N1C[C@H](O)C[C@H]1C(=O)O`, the “activation” value was 0.85% (inactive).

As to `O=C(c1ccccc1)C1(O)CCCCC1`, the “activation” value is 1.23% (inactive).

`CN1CC(=O)N/C1=N/C(=O)Nc1cccc(Cl)c1`: the call was inactive.

As to `CN1CCC(=C2c3ccccc3CCc3cccnc32)CC1`, the “activation” value was -3.34% (inactive).

As to `CC(=O)c1ccccc1[N+](=O)[O-]`, the “activation” value was 0.806% (inactive).

On to `O=C(O)c1cc(C(=O)O)cc(C(=O)O)c1`, for which the “activation” value is 0.335% [at 95.2 µM] (inactive).

`CCCCCCC1CCC(=O)O1` (centres undefined): the “activation” value was 0.496% [at 95.2 µM] (inactive).

For `NC(=O)N1c2ccccc2CC(=O)c2ccccc21`, the “activation” value is -0.0809% (inactive).

`O=CN(CCO)CCO`: the “activation” value was 0.0805% (inactive).

As to `C=CCCCCCCCCC(=O)OCC`, the “activation” value is 0.079% (inactive).

Consider `CC(C)(C)C(=O)c1ccccc1`, for which the “activation” value was 0.228% (inactive).

With `CC1(C)[C@@H]2CC[C@@]1(C)[C@H](O)C2`, the “activation” value was 0.307% (inactive).

Regarding `CC1=NN(c2cc(S(=O)(=O)O)ccc2Cl)C(=O)C1N=Nc1ccccc1` (centres undefined), the “activation” value was 0.0784% (inactive).

As to `CC(C)NNC(=O)c1ccncc1`, the “activation” value is 2.39% (inactive).

In the case of `CCCCCC(C)N` (centres undefined), the “activation” value was 2.02% (inactive).

For the molecule `COCCOC[C@H](CC1(C(=O)NC2CCC(C(=O)O)CC2)CCCC1)C(=O)Oc1ccc2c(c1)CCC2` (some centres undefined), the “activation” value was -0.663% (inactive).

In the case of `CCN[C@H]1C[C@H](C)S(=O)(=O)c2sc(S(N)(=O)=O)cc21`, the “activation” value is 0.0385% (inactive).

As for `CCCCOC(=O)CCC(C)=O`, the “activation” value was -1.09% (inactive).

Values taken from PubChem BioAssay (Tox21).
